In PubChem BioAssay (NCI) one finds growth data, which are given here for 9 compounds.

Some test systems named below: HCT-15 colon; HT29 colon; SNB-75 CNS; SNB-19 CNS; U251 CNS; PC-3 prostate; SK-MEL-5 melanoma; UACC-62 melanoma; LOX IMVI melanoma; SK-MEL-28 melanoma; EKVX NSCLC; SN12C renal; UO-31 renal; TK-10 renal; ACHN renal; CAKI-1 renal; CCRF-CEM leukemia; MOLT-4 leukemia; SK-MEL-2 melanoma; A498 renal.
Common to all, as to assay: NCI-60 one-dose screen, 48 h (100 = growth as untreated, 0 = no growth, -100 = all killed)
Holding throughout (details): 10 µM unless noted

About 83,000 compounds went through this panel and 20% of them were active in at least one assay; those are over-represented in the sample as a whole.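 The endpoint reported here, percent growth, reads 100 for growth as untreated, 0 for no net growth and -100 for all cells dead.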 Values without a mark were called inactive. Activity calls are given as the source filed them. How the source made its calls: active means growth percent below 10; inactive means the rest.

Take `C=C1C(=O)O[C@H]2[C@H]1CC/C(COC(=O)NCc1c[nH]c3ccc(Br)cc13)=C\CC[C@@]1(C)O[C@@H]21`: the growth with HCT-15 colon is -70.2% (active); in the assay on HT29 colon, -76.6% (active); with SNB-75 CNS it was -5.16% (active); in the assay on SNB-19 CNS, 40.2%; with U251 CNS, 3.96% (active); with PC-3 prostate, 15.4%. The growth in the assay on SK-MEL-5 melanoma is -27.1% (active); with UACC-62 melanoma, -63% (active); with LOX IMVI melanoma, -82% (active); in the assay with SK-MEL-28 melanoma, -33.5% (active); with EKVX NSCLC it was -16.5% (active); with SN12C renal, -43.2% (active). Further, the growth with UO-31 renal was -98.3% (active); in the assay on TK-10 renal, -68.7% (active); with ACHN renal, -71.2% (active); with CAKI-1 renal, -92.8% (active); with CCRF-CEM leukemia, -13.1% (active); in the assay with MOLT-4 leukemia it was -2.46% (active).

For `Cn1ccnc1C(=O)/C=C/c1ccc(CC(=O)Nc2ccc(F)cc2)cc1`, the growth in the assay with HCT-15 colon was 14.1%; in the assay on HT29 colon it was -26% (active); in the assay with SNB-75 CNS, -7.25% (active); with SNB-19 CNS, 19%; with U251 CNS, 9.49% (active); in the assay with PC-3 prostate, 36.1%. Further, the growth is 34% with SK-MEL-5 melanoma; 15.2% in the assay on LOX IMVI melanoma; 85.9% with SK-MEL-28 melanoma; 102% with SK-MEL-2 melanoma; 57.9% in the assay on EKVX NSCLC; 23.9% with SN12C renal. The growth with UO-31 renal is 37.2%; with TK-10 renal, 71.9%; with ACHN renal it was 69.3%; in the assay on CAKI-1 renal, 38.1%; in the assay with CCRF-CEM leukemia it was 6.85% (active); in the assay with MOLT-4 leukemia it was 20.6%.

On to `CC(Sc1nc2sc3c(c2c(=O)n1-c1ccc(Cl)cc1)CCCC3)C(=O)Nc1nc(-c2ccc(Br)cc2)cs1` (stereo unspecified), for which the growth is 95.4% with HCT-15 colon; 94.7% with HT29 colon; 95.9% in the assay with SNB-75 CNS; 96.6% in the assay on SNB-19 CNS; 97.2% in the assay on U251 CNS; 95.6% in the assay with PC-3 prostate. The growth with SK-MEL-5 melanoma was 97.4%; in the assay on UACC-62 melanoma, 88.9%; in the assay with LOX IMVI melanoma, 96.3%; with SK-MEL-28 melanoma, 105%; in the assay on EKVX NSCLC, 90.1%; with SN12C renal, 96.8%. Also, the growth in the assay with UO-31 renal is 81.5%; in the assay on TK-10 renal, 99.5%; in the assay with ACHN renal it was 106%; in the assay with CAKI-1 renal, 94.4%; with CCRF-CEM leukemia it was 105%; in the assay with MOLT-4 leukemia, 94.1%.

In the case of `Cc1cc(C)c(S(=O)(=O)Oc2ccccc2[N+](=O)[O-])c(C)c1`, the growth was 15.8% in the assay on HCT-15 colon; 3.94% (active) in the assay on HT29 colon; -18.4% (active) in the assay with SNB-75 CNS; 33.1% with SNB-19 CNS; 29.7% in the assay with U251 CNS; 20.7% with PC-3 prostate. Also, the growth with SK-MEL-5 melanoma was 6.18% (active); with UACC-62 melanoma it was 24.5%; in the assay on LOX IMVI melanoma, 43.4%; in the assay with SK-MEL-28 melanoma, 50.6%; with EKVX NSCLC it was 48.2%; with SN12C renal, 35.6%. Besides, the growth is 22.8% in the assay with UO-31 renal; 33.9% in the assay with TK-10 renal; 37.4% in the assay on ACHN renal; 24% in the assay with CAKI-1 renal; 20.6% in the assay with CCRF-CEM leukemia; 34.6% with MOLT-4 leukemia.

As for `O=C(Cn1c[n+](CC(=O)c2ccc([N+](=O)[O-])cc2)c2ccccc21)Nc1cccc2cccnc12`, the growth in the assay on HCT-15 colon is 101%; in the assay with HT29 colon it was 40.4%; in the assay on SNB-75 CNS it was 29.8%; in the assay with SNB-19 CNS, 37.5%; in the assay with U251 CNS it was 63.7%; in the assay on PC-3 prostate it was 38.9%. Also, the growth in the assay with SK-MEL-5 melanoma is 95.8%; in the assay with UACC-62 melanoma it was 69.1%; with LOX IMVI melanoma, 86.3%; with SK-MEL-28 melanoma it was 78.7%; in the assay on EKVX NSCLC, 73.6%; with SN12C renal it was 30%. Moreover, the growth is 93.8% in the assay on ACHN renal; 84.1% in the assay with CAKI-1 renal; 94.7% in the assay on A498 renal; 89.4% with CCRF-CEM leukemia; 92.8% in the assay with MOLT-4 leukemia.

For the compound `O=C(/C=C/c1ccc(F)cc1)c1ccc(NC(=O)N2CCN(c3cc4c(cc3F)c(=O)c(C(=O)O)cn4C3CC3)CC2)cc1`, the growth in the assay on HCT-15 colon was 101%; in the assay with HT29 colon, 98%; in the assay with SNB-75 CNS, 90.7%; with SNB-19 CNS it was 88.1%; with U251 CNS, 98.9%; with PC-3 prostate, 96.6%. Moreover, the growth is 96.8% in the assay with SK-MEL-5 melanoma; 83.7% in the assay on LOX IMVI melanoma; 90.6% in the assay with SK-MEL-28 melanoma; 105% in the assay on SK-MEL-2 melanoma; 94.5% in the assay with EKVX NSCLC; 92.6% with SN12C renal. For the same compound, the growth in the assay with UO-31 renal was 77.9%; in the assay on TK-10 renal, 92.5%; in the assay with ACHN renal it was 106%; in the assay with CAKI-1 renal it was 95.2%; with CCRF-CEM leukemia, 90.9%; with MOLT-4 leukemia, 99.5%.

As to `CN1C(=O)NC(c2ccc3c(c2)OCO3)C=C1c1ccccc1` (stereo unspecified), the growth was 77.8% in the assay on HCT-15 colon; 84.2% in the assay with HT29 colon; 80.2% in the assay with SNB-75 CNS; 92.5% in the assay with SNB-19 CNS; 72% with U251 CNS; 102% in the assay with PC-3 prostate. Further, the growth with SK-MEL-5 melanoma is 99%; with LOX IMVI melanoma it was 96.5%; with SK-MEL-28 melanoma it was 106%; in the assay with SK-MEL-2 melanoma, 100%; in the assay on EKVX NSCLC, 95.4%; in the assay on SN12C renal, 89%. Besides, the growth in the assay with UO-31 renal is 64.7%; in the assay on TK-10 renal, 85%; in the assay with ACHN renal it was 105%; in the assay with CAKI-1 renal it was 82.8%; with CCRF-CEM leukemia it was 87.2%; in the assay with MOLT-4 leukemia, 94.3%.

On to `COc1ccc(OC)c(CCn2cncc2-c2c[nH]c3ccccc23)c1`, for which the growth was 71.4% with HCT-15 colon; 86.6% in the assay with HT29 colon; 3.33% (active) in the assay with SNB-75 CNS; 85.1% in the assay with SNB-19 CNS; 87.8% in the assay with U251 CNS; 71.4% in the assay with PC-3 prostate. Moreover, the growth in the assay with SK-MEL-5 melanoma is 49.7%; in the assay on LOX IMVI melanoma it was 79.6%; with SK-MEL-28 melanoma, 90.3%; in the assay on SK-MEL-2 melanoma it was 73.5%; in the assay with EKVX NSCLC it was 64.8%; with SN12C renal it was 72%. The growth in the assay with UO-31 renal was 46.6%; in the assay on TK-10 renal it was 149%; in the assay on ACHN renal, 76.7%; in the assay on CAKI-1 renal it was 66.7%; with A498 renal, 61.8%; in the assay on CCRF-CEM leukemia it was 68.1%. Further, the growth with MOLT-4 leukemia is 75.3%.

For the compound `O=[N+]([O-])c1cc(Br)c2cccc3c2c1CC3`, the growth with HCT-15 colon was 100%; with HT29 colon it was 108%; with SNB-75 CNS, 100%; in the assay on SNB-19 CNS, 98.7%; with U251 CNS, 99.8%; with PC-3 prostate, 96.2%. Further, the growth was 102% in the assay with SK-MEL-5 melanoma; 89% in the assay on UACC-62 melanoma; 109% with LOX IMVI melanoma; 106% in the assay on SK-MEL-28 melanoma; 109% in the assay with EKVX NSCLC; 101% with SN12C renal. For the same compound, the growth with UO-31 renal was 90.8%; in the assay on TK-10 renal it was 110%; in the assay with CAKI-1 renal, 95.3%; in the assay on CCRF-CEM leukemia, 99.9%; in the assay with MOLT-4 leukemia, 104%.
